Consider 24 compounds from PubChem BioAssay (NCATS).

Assay [1] is described as follows: Cytotoxicity counterscreen for inhibitors of SARS-CoV-2 cell entry (AID 1645845). Note: nearly all actives have a fitted effect of over 50% in size. To be noted: outcome: dose series up to 57.1 µM unless noted. In a few lines:
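Expi293F/hACE2 cells seeded overnight; cpd pin-transferred in DMSO, 1 h preincubation, + media, 48 h 37 C 5% CO2; ATPLite 1step luminescence; normalized to cells and no cells.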

Assay [2] is described as follows: Primary qHTS to identify inhibitors of SARS-CoV-2 cell entry (AID 1645846). Note: nearly all actives have a fitted effect of over 45% in size. Note: potency is the fitted concentration of half-maximal effect. To be noted: SARS-CoV-2 pseudovirus cell entry assay, luminescence; activity change, negative = inhibition: at 57.1 µM (top of the series) unless noted. In a few lines: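 Data are normalized to wells receiving SARS-CoV-2-S pseudoparticles and those given bald particles. Entry signal was luciferase luminescence in stable hACE2 Expi293F cells, 48 hr post-infection, after 1 hr compound pretreatment.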

Assay [3] in a line: VSVG counterscreen qHTS to identify inhibitors of SARS-CoV-2 cell entry (AID 1645847). Note: % is set by controls: 0 for no effect and ±100 for the full control effect; nearly all actives have a fitted effect of over 65% in size. An outline of the steps: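 Counterscreen using VSV-G (not spike) pseudotyped MLV particles on ACE2-expressing Expi293F cells after 1 h compound preincubation; infection ran 48 h at 37 °C. Data normalized to VSV-G PP and bald-PP wells.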
The nature of assay [4]: qHTS profiling of the MIPE4 collection as inhibitors of Plasmodium falciparum (3D7) proliferation (AID 743344; call rule not given here;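 note: scaled between DMSO vehicle wells and 0.29 µM artemisinin as full inhibition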). The conditions noted are these: P. falciparum 3D7 in erythrocytes, SYBR Green DNA fluorescence, 72 h; at 28.5 µM (top of the series). An outline of the steps: (§1)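 Erythrocytes infected with P. falciparum (0.3% parasitemia, 2.5% hematocrit) incubated with compounds 72 h at 37 C, 5% CO2. Lysis with saponin/Triton buffer containing SYBR Green I, overnight at room temperature in the dark; DNA fluorescence (485/535 nm) normalised to 0.29 uM artemisinin and DMSO.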

A short description of assay [5]: qHTS profiling of the MIPE4 collection as inhibitors of Plasmodium falciparum (DD2) proliferation (Rep 2) (AID 743346; call rule not given here). To be noted: P. falciparum Dd2 in erythrocytes, SYBR Green DNA, 72 h; at 28.5 µM (top of the series). In a few lines:
as §1

Assay [6] can be described thus: qHTS profiling of the MIPE4 collection as inhibitors of Plasmodium falciparum (HB3) proliferation (AID 743347; call rule not given here;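 note: plate controls were DMSO vehicle wells for no effect and artemisinin wells for full effect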). To be noted: P. falciparum HB3 in erythrocytes, SYBR Green DNA, 72 h; at 28.5 µM (top of the series). In a few lines:
as §1

The target in assay [7] is Bile acid receptor (Homo sapiens) (UniProt Q96RI1). In words: qHTS assay for small molecule agonists of farnesoid X receptor signaling (AID 588527).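 Note: 0% = vehicle basal and 100% = reference agonist.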 The conditions noted are these: HEK293T FXR-UAS-bla, beta-lactamase ratio, 16 h; stronger effect = higher value. In a few lines:
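Agonist-mode beta-lactamase reporter in GeneBLAzer FXR-UAS-bla HEK293T cells, titration up to 92 uM, 16 h exposure at 37 C, CCF4 fluorescence. Response scaled to DMSO (0%) and 100 uM chenodeoxycholic acid (100%), then Hill-fitted for EC50 and efficacy.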

The target of assay [8] is Nuclear receptor subfamily 1 group I member 3 (Homo sapiens) (UniProt Q14994). Nature of the assay: Primary qHTS for antagonist of constitutive androstane receptor (CAR) against the NCATS DSHEA and TCM libraries (AID 1794836; active = well fitted curve in the direction sought with a large enough effect). An outline of the steps:
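HepG2 cells stably carrying hCAR and a CYP2B6 luciferase reporter (2,500 cells/well) attached for 5 h, then received compounds with 48 uM CITCO for 24 h at 37C. ONE-Glo luminescence read antagonism; CellTiter-Fluor (405/540 nm) gave viability.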

Assay [9] is described as follows: KB-8-5-11 P-gp reporter qHTS against the NCATS DSHEA and TCM libraries (AID 1919977; active = well fitted curve in the direction sought with a large enough effect; note: 0% is about no effect). An outline of the steps: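 Cells were seeded, allowed ~4 h to attach, dosed by pin tool (substance titrations), incubated ~72 h at 37C, then lysed with CellTiter-Glo for 30 min at room temperature before luminescence reading.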
The nature of assay [10]: Validation screen for inhibitors of Lassa infection (AID 463096). Note: % is set by controls: 0 for no effect and ±100 for the full control effect.
A short description of assay [11]: qHTS profiling of the MIPE4 collection as inhibitors of Plasmodium falciparum (DD2) proliferation (AID 743345; call rule not given here). To be noted: P. falciparum Dd2 in erythrocytes, SYBR Green DNA, 72 h; at 28.5 µM (top of the series). An outline of the steps: as §1

Records with an inconclusive call do not appear. Activity calls are given as the source filed them. Unless noted, calls come from the whole dose curve.

Sequence of Nuclear receptor subfamily 1 group I member 3 (Homo sapiens) (Q14994 whole entry, looked up): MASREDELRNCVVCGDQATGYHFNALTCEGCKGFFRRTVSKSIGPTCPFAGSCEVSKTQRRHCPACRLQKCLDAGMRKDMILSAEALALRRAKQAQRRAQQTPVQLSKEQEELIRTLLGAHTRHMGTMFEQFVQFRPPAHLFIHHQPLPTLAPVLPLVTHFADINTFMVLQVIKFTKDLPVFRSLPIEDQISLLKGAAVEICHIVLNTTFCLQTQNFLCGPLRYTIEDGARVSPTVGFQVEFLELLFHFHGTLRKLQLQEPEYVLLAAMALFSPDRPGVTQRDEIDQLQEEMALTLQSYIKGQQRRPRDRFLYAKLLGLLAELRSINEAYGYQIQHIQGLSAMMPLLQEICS
Sequence of Bile acid receptor (Homo sapiens) (Q96RI1 whole entry, looked up): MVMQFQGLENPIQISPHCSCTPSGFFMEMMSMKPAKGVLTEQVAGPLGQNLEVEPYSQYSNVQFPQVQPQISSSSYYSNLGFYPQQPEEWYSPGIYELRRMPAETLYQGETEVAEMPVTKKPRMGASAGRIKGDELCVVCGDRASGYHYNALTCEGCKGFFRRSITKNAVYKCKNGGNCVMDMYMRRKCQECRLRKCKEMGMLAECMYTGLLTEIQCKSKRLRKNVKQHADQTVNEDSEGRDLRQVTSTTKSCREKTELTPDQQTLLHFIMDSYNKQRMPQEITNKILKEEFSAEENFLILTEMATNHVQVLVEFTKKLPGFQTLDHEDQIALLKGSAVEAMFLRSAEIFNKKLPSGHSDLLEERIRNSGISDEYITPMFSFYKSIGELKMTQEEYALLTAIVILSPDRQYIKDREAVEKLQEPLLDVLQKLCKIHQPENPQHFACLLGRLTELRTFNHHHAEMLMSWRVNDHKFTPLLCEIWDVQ

Turning to `Cc1nc(NC(=O)N2CCCC2C(N)=O)sc1-c1ccnc(C(C)(C)C(F)(F)F)c1` (stereo not drawn), the Potency result in assay [1] is “inactive”. Besides, in assay [2], the activity change, negative = inhibition is -29.8%. On the same counts, the results for `Cc1cnc(NC(=O)c2cc(Oc3cnc(C(=O)N(C)C)nc3)c3cc(C)oc3c2)cn1` are “inactive” and -4.66%.

On to `COc1ccc(Cl)c(Nc2nc3ccccc3nc2NS(=O)(=O)c2cccc(NC(=O)C(C)(C)N)c2)c1`, for which the Potency result in assay [1] is “inactive”. Further, the activity change, negative = inhibition in assay [2] was -26.9%. With `COC1CC(C(=O)c2ccc3c(N)ncc(-c4ccc(-c5cnn(C)c5)cc4)c3n2)C1` (stereo not drawn), the Potency result in [1] and in [3] was “inactive” each time. The Potency in assay [2] is 8.91 µM (active).

In assay [4], `O=C(NCc1ccccc1)c1csc(Nc2ccncn2)n1` gave a parasite growth, % of DMSO control of 30.1%. The same compound came in with a parasite growth, % of control (lower = inhibition) in assay [5] of 36.6%. This compound also returned a growth, % of control in assay [6] of 31.7%. Also, in assay [1], the Potency result is “inactive”.

With `CC(=O)c1cnc2ccc(-c3cc(Cl)c(O)c(Cl)c3)nc2c1NC1CCC(CN(C)C)CC1` (stereo not drawn), the activity change, negative = inhibition in assay [2] is -98.1% [at 11.3 µM]. As for `Cc1c(O)cccc1C(=O)NC(CSc1ccccc1)C(O)CN1CC2CCCCC2CC1C(=O)NC(C)(C)C` (stereo not drawn), the Potency in assay [2] is 31.6 µM (active).

On to `C[C@@H]1COCCN1c1cc(C2(S(C)(=N)=O)CC2)nc(-c2ccnc3[nH]ccc23)n1` (stereo partly drawn), for which, in assay [2], the Potency is 10 µM (active). Take `Cc1nc(NC(=O)N2CCC[C@H]2C(N)=O)sc1-c1csc(C(C)(C)C)n1`: the Potency result in assay [2] is “inactive”.

On to `Fc1ccc(-c2csc3ncnc(NCc4ccc5c(c4)OCO5)c23)cc1`, for which the Potency in assay [2] is 10 µM (active).

With `COc1cc(N2CCC(O)CC2)ccc1Nc1cc(Nc2ccccc2S(=O)(=O)C(C)C)c2cc[nH]c2n1`, the activity change, negative = inhibition in [2] was -27.7%. Still for that read-out and setting: for `Nc1nccc2c1ncn2[C@@H]1C=C(CO)[C@@H](O)[C@H]1O` the value was -51.3%. `O=C(Nc1cnn2ccc(N3CCC[C@@H]3c3cc(F)ccc3F)nc12)N1CC[C@H](O)C1`: the Potency result in [2] is “inactive”. For the compound `CCCc1cc(C(=O)N[C@H](Cc2ccc(-c3cccc(OC(F)(F)F)c3)nc2)C(=O)N[C@@H]2CCNC2)sc1C`, the Potency in [2] was 31.6 µM (active). Same read-out and setting: for `Cc1cc(CS(=O)(=O)c2ccccc2)cc(OCc2ccc(CN3CCC[C@@H]3CO)cc2)c1` the value was 12.6 µM (active). Consider `COc1cc(OC)c(/C=C/S(=O)(=O)Cc2ccc(OC)c(NCC(=O)O)c2)c(OC)c1`, for which the activity change, negative = inhibition in assay [2] is -75.7%. With `Clc1ccc(-c2nc3sccn3c2/C=N/OCc2ccc(Cl)c(Cl)c2)cc1`, the activation in [7] is 14.7% (inactive). Moreover, the Potency entry in assay [1] is “inactive”. In addition, the activity change, negative = inhibition in assay [2] was -8.8%. Consider `Cc1ccc(S(=O)(=O)Cc2nc(-c3ccc(C(=O)NCc4cccnc4)cc3)oc2C)cc1`, for which the activity change, negative = inhibition in assay [2] is -96.2%.

Consider `CN[C@@H](C)C(=O)N[C@H](C(=O)N1CCC[C@H]1C(=O)Nc1sc(-c2ncco2)nc1-c1ccccc1)C1CCCCC1`, for which, in assay [2], the Potency entry was “inactive”. For `CNC(=O)c1c(-c2ccc(F)cc2)oc2cc(N(CCO)S(C)(=O)=O)c(C3CC3)cc12`, the activity change, negative = inhibition in assay [2] was -3.84%. In the case of `CC[C@H](CC[C@@H](C)[C@H]1CC[C@H]2[C@@H]3CC=C4C[C@@H](O)CC[C@]4(C)[C@H]3CC[C@]12C)C(C)C`, the Potency entry in [1], in [8] and in assay [9] was “inactive” each time. In assay [2], the activity change, negative = inhibition was -9.4%. `C[C@H]1CC2[C@@H]3CCC4=CC(=O)C=C[C@]4(C)[C@@]3(F)[C@@H](O)C[C@]2(C)[C@@]1(O)C(=O)CO` (stereo partly drawn): the Potency entry in assay [10], in assay [1] and in assay [2] was “inactive” throughout.

As to `Cc1cc(CC(C)CC(C)(C)C)n(O)c(=O)c1` (stereo not drawn), the Potency in assay [2] is 20 µM (active). For `CN1CCN(c2ncc(-c3cc(Cl)cc(Cl)c3Cl)c(N)n2)CC1`, the parasite growth, % of DMSO control in [4] is 53.8%. The compound also displayed a parasite growth remaining, % of DMSO control (lower = more inhibition) in [11] of 75.6%. In assay [5], this compound returned a parasite growth, % of control (lower = inhibition) of 39.8%. Further, the growth, % of control in assay [6] is 81.9%. The Potency entry in assay [1] is “inactive”.
